{
  "source": "ChEMBL document CHEMBL3988442",
  "about": "“University of Dundee, Small-Polar-MMV Screening Library” (2021)",
  "key": {"[1]": {"target": "T1, Aspartate--tRNA(Asp/Asn) ligase (Mycobacterium tuberculosis (strain ATCC 25618 / H37Rv)) (UniProt P9WFW3)", "T1 sequence (whole entry)": "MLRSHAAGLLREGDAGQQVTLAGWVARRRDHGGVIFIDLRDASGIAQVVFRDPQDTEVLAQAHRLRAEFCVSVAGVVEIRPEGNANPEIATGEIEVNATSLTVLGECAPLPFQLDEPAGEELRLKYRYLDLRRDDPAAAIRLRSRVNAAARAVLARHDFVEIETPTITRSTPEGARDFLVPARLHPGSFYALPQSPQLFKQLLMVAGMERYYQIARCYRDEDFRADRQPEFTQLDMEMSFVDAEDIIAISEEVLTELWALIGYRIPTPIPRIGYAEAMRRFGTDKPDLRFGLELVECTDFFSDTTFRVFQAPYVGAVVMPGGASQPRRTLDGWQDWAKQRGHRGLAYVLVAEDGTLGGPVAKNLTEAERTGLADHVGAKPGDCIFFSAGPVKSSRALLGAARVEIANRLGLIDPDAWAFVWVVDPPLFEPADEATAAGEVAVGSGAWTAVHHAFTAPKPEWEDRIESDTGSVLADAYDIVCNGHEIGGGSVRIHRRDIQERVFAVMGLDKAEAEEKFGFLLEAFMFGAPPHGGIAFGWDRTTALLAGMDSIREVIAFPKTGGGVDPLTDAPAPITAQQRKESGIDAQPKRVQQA", "assay": "Assay for Asp RNA synthetase-1 from Mycobacterium tuberculosis", "type": "functional", "design": "scale not given: direction of the effect not stated beside the values", "settings": "30 µM"}, "[2]": {"target": "Shiga toxin 2 (Escherichia coli O157:H7) (UniProt P09385+P09386)", "assay": "E. coli 0.157:H7 Shiga Toxin SOP - stx2 screening assay", "type": "functional", "design": "scale not given: direction of the effect not stated beside the values", "settings": "30 µM"}},
  "data": [
    {"smiles": "Cc1ccc(CNC(=O)NCCCn2nc3ccccn3c2=O)s1", "values": [
      {"measurement": "Percent Effect", "setting": "[1]", "result": 7.2, "unit": "%"},
      {"measurement": "Percent Effect", "setting": "[2]", "result": 0.512, "unit": "%"}
    ]},
    {"smiles": "O=c1[nH]c(CN(Cc2ccco2)C2CCCC2)nc2ccccc12", "values": [
      {"measurement": "Percent Effect", "setting": "[1]", "result": -3.64, "unit": "%"},
      {"measurement": "Percent Effect", "setting": "[2]", "result": -24.3, "unit": "%"}
    ]},
    {"smiles": "Cc1cnn(CC2CN(CCc3ccncc3)CCO2)c1", "note": "(stereo unspecified)", "values": [
      {"measurement": "Percent Effect", "setting": "[1]", "result": 8.62, "unit": "%"},
      {"measurement": "Percent Effect", "setting": "[2]", "result": -2.69, "unit": "%"}
    ]},
    {"smiles": "COc1ccc(C(C)N2CCN(Cc3nccn3C)CC2)cc1Cl", "note": "(stereo unspecified)", "values": [
      {"measurement": "Percent Effect", "setting": "[1]", "result": -0.0303, "unit": "%"},
      {"measurement": "Percent Effect", "setting": "[2]", "result": 16, "unit": "%"}
    ]},
    {"smiles": "CC(C)(C)c1nc(CN2CCCC2Cn2cccn2)no1", "note": "(stereo unspecified)", "values": [
      {"measurement": "Percent Effect", "setting": "[1]", "result": -2.09, "unit": "%"},
      {"measurement": "Percent Effect", "setting": "[2]", "result": -50.8, "unit": "%"}
    ]},
    {"smiles": "Cc1cnn(C2CN(Cc3nc(-c4ccco4)no3)C2)c1", "values": [
      {"measurement": "Percent Effect", "setting": "[1]", "result": -7.28, "unit": "%"},
      {"measurement": "Percent Effect", "setting": "[2]", "result": 10.9, "unit": "%"}
    ]},
    {"smiles": "CC(C)c1nnc(NC(=O)NCc2ccc(CO)c(F)c2)s1", "values": [
      {"measurement": "Percent Effect", "setting": "[1]", "result": 1.21, "unit": "%"},
      {"measurement": "Percent Effect", "setting": "[2]", "result": 0.535, "unit": "%"}
    ]},
    {"smiles": "Cc1cc(=O)n(CC(=O)NCCC(C)C)c(-c2cccc(Cl)c2)n1", "values": [
      {"measurement": "Percent Effect", "setting": "[1]", "result": 12.2, "unit": "%"},
      {"measurement": "Percent Effect", "setting": "[2]", "result": -9.6, "unit": "%"}
    ]},
    {"smiles": "Cn1cnc2c1CCN(Cc1nc(Cc3ccccc3)no1)C2", "values": [
      {"measurement": "Percent Effect", "setting": "[1]", "result": -1.94, "unit": "%"},
      {"measurement": "Percent Effect", "setting": "[2]", "result": 15.1, "unit": "%"}
    ]},
    {"smiles": "CC(C)Oc1ncccc1CNC(=O)N1CCC(C(N)=O)C1", "note": "(stereo unspecified)", "values": [
      {"measurement": "Percent Effect", "setting": "[1]", "result": -4.37, "unit": "%"},
      {"measurement": "Percent Effect", "setting": "[2]", "result": 30.9, "unit": "%"}
    ]},
    {"smiles": "CN(C(=O)Cn1nc(-c2cccs2)ccc1=O)C1CCS(=O)(=O)C1", "note": "(stereo unspecified)", "values": [
      {"measurement": "Percent Effect", "setting": "[1]", "result": 1.02, "unit": "%"},
      {"measurement": "Percent Effect", "setting": "[2]", "result": -35.1, "unit": "%"}
    ]},
    {"smiles": "CCCn1nc2c(cc1=O)CN(Cc1nc(CCOC)no1)CC2", "values": [
      {"measurement": "Percent Effect", "setting": "[1]", "result": 16.9, "unit": "%"},
      {"measurement": "Percent Effect", "setting": "[2]", "result": -17.7, "unit": "%"}
    ]},
    {"smiles": "CCCN1CC(C(=O)Nc2ccccn2)CC1=O", "note": "(stereo unspecified)", "values": [
      {"measurement": "Percent Effect", "setting": "[1]", "result": -1.33, "unit": "%"},
      {"measurement": "Percent Effect", "setting": "[2]", "result": 1.5, "unit": "%"}
    ]},
    {"smiles": "CCNC(=O)N1CCCCC1CCO", "note": "(stereo unspecified)", "values": [
      {"measurement": "Percent Effect", "setting": "[1]", "result": -3.54, "unit": "%"},
      {"measurement": "Percent Effect", "setting": "[2]", "result": -15.4, "unit": "%"}
    ]},
    {"smiles": "Cc1cc(C)n(C2CCCN(C(=O)c3cc(C4CC4)on3)C2)n1", "note": "(stereo unspecified)", "values": [
      {"measurement": "Percent Effect", "setting": "[1]", "result": -7.81, "unit": "%"},
      {"measurement": "Percent Effect", "setting": "[2]", "result": -32.5, "unit": "%"}
    ]},
    {"smiles": "CCc1nnc(CNCC2CCN(CC(O)c3ccccc3)CC2)o1", "note": "(stereo unspecified)", "values": [
      {"measurement": "Percent Effect", "setting": "[1]", "result": -2.95, "unit": "%"},
      {"measurement": "Percent Effect", "setting": "[2]", "result": -40.8, "unit": "%"}
    ]},
    {"smiles": "COC(=O)CCC(=O)N1CCC2(CN(Cc3cccc(F)c3)C2)C1", "values": [
      {"measurement": "Percent Effect", "setting": "[1]", "result": 8.76, "unit": "%"},
      {"measurement": "Percent Effect", "setting": "[2]", "result": 2.07, "unit": "%"}
    ]},
    {"smiles": "CC(C)S(=O)(=O)c1nnc(CCNC(=O)OC(C)(C)C)o1", "values": [
      {"measurement": "Percent Effect", "setting": "[1]", "result": 2.85, "unit": "%"},
      {"measurement": "Percent Effect", "setting": "[2]", "result": -59.2, "unit": "%"}
    ]}
  ]
}
